SMN2 splice enh: increases expression of the SMN2 splice variant. AID 1458. Potency, µM (titrated, usually from 46.1 µM), for the others: at the top dose activity change, positive = activation, usual class: activators. HEK293 SMN2-luciferase splicing reporter, luminescence, 30-36 h. 210,000 tested, 2.8% active; note: % of control where 0% means no effect; nearly all actives have a fitted effect of over 55% in size
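HEK293 cells carry an SMN2 […]–luciferase reporter in which exon 7 inclusion puts luciferase in frame. Cells were plated 10-12 h before compound addition, then incubated 30-36 h at 37C. ONE-Glo luminescence was read; sodium butyrate at 4.5 mM final served as control.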
FLuc modulator: counter-screen for miR-21 project: firefly luciferase inhibitors or activators. P08659. purified FLuc, Km substrates, luminescence inhibition. Potency, µM (doses to about 57.5 µM), for inactives: at the highest dose activity change, negative = inhibition, most hits filed as inhibitors. 360,000 tested, 6.9% active;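 note: plate controls were vehicle for no effect and reference inhibitor for full effect; nearly all actives have a fitted effect of over 55% in size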
Target sequence (P08659 whole entry, looked up): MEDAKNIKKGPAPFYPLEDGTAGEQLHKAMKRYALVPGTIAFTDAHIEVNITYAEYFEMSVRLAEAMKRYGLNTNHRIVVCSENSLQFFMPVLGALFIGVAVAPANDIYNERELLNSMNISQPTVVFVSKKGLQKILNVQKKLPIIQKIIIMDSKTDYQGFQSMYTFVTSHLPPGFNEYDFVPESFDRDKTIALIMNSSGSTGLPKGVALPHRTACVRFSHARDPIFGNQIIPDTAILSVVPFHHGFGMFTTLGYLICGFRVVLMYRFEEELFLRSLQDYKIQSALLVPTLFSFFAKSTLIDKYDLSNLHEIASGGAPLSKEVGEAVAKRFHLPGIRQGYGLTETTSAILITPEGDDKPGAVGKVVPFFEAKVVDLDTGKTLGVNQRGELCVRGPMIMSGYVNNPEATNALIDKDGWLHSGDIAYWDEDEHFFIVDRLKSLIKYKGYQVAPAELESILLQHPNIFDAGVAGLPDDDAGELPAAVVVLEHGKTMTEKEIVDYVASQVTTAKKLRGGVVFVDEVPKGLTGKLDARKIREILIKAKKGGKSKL
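Biochemical qHTS of compounds, final roughly 60 µM downward over six points, against 10 nM purified firefly luciferase using Km concentrations of substrates (10 uM D-luciferin, 10 uM ATP) in Tris acetate pH 7.5 buffer; luminescence output.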
NPC1 prom act: NPC1 promoter activation; Huh7 NPC1 promoter luciferase reporter, 24 h; Potency, µM (series often up to 9.22 µM), for inactives: top-dose activation, actives largely listed as activators; 320,000 tested, 2.4% active; AID 485313; note: % of control where 0% means no effect; nearly all actives have a fitted effect of over 60% in size
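In 1536-well qHTS, Huh7 cells harboring an NPC1 promoter–luciferase construct received compound for 24 h; activation was quantified by luminescence following luciferase reagent addition.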
ELG1 genotoxic: genotoxicity induction in ELG1-luciferase HEK293T cells | HEK293T ELG1-luciferase reporter, luminescence, 16 h | AID 504466 | 330,000 tested, 1.3% active | Potency, µM (top dose mostly 46 µM), for inactives: at the highest dose activity change, positive = activation, most hits filed as activators; note: % of control where 0% means no effect; nearly all actives have a fitted effect of over 60% in size
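Cells (2,000/well) expressing the ELG1-luciferase fusion are dosed by pin tool and kept 16 hr at 37 °C, 5% CO2. Signal comes from ONE-Glo luciferase reagent after 30 min at room temperature.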
Rab9 promoter act: activates the Rab9 promoter; Huh7 Rab9 promoter-luciferase reporter, luminescence, 24 h; Potency, µM (titrated, usually from 9.22 µM), for inactives: at the highest dose activation, negative = inhibition, hits mostly activators; 320,000 tested, 2.8% active; note: % of control where 0% means no effect; nearly all actives have a fitted effect of over 60% in size
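Cell-based reporter: Huh7 stable for Rab9 promoter-driven luciferase, plated in reduced-serum medium with 10% FBS at 1500 cells/well, compound-treated 24 h at 37 °C, luminescence read after 10 min reagent.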
ELG1 DNA repair: blocks ELG1-dependent DNA repair in HEK293T cells; HEK293T ELG1-luciferase reporter, luminescence, 16 h; DNA damage induced by 5-fluorouridine; Potency, µM (highest dose often 46.1 µM), inactives show at the highest dose activity change, negative = inhibition, usual class: inhibitors; 330,000 tested, 2.3% active; AID 504467; note: % is set by controls: 0 for no effect and ±100 for the full control effect; nearly all actives have a fitted effect of over 55% in size
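In this reporter screen, reduction of luminescence relative to DMSO vehicle indicated activity. Compounds and 5-fluorouridine were added together to 2,000 cells per well, incubated for 16 hr at 37 °C, then developed with ONE-Glo.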
* marks the source's active call; other numbers are inactive results; ? = inconclusive; / = not tested or not shown; [ ] = remark or other dose. Hits are enriched below; roughly 9.2% of the tested compounds scored in any of these assays. Calls come from the whole dose curve; as a rule, active = well fitted curve in the direction sought with a large enough effect; inconclusive = small, poorly fitted or top-dose-only effect, or another doubt; inactive = no such curve, though single readings can be large; an effect the other way counts as inactive or inconclusive. Potency is the fitted concentration of half-maximal effect.

SMILES	SMN2 splice enh	FLuc modulator	NPC1 prom act	ELG1 genotoxic	Rab9 promoter act	ELG1 DNA repair
CC1CC(C)CN(C(=O)CNC(=O)c2ccc3ccccc3c2)C1 (stereo unspecified)	/	-8%	-5%	-2%	0%	-8%
N#C/C(=C\c1ccccc1Cl)C(=O)Nc1ccccn1	/	19µM*	2%	-1%	1%	5%
Cc1cccc(NC(=O)c2ccc3c(c2)OCCO3)n1	/	9.5µM*	1.4µM*	?	1.3µM*	?
COc1ccc(Cc2nc(-c3cccs3)no2)cc1	?	15µM*	?	?	?	?
CCCc1ccc2oc(C(=O)NCCc3nc(C(=O)OCC)cs3)c(C)c2c1	/	13µM*	4µM*	14%	2µM*	?
O=C(Nc1oc2ccccc2c(=O)c1-c1ccc(Br)cc1)c1ccco1	/	-11%	1%	-4%	2%	1%
Cc1nn(-c2ccccc2)c(C)c1NC(=O)COC(=O)Cc1cccc(C(F)(F)F)c1	/	-1%	1%	4%	-3%	8%
COc1ccc(-c2cc(=O)oc3c(C)c(O)ccc23)cc1	/	2%	4%	-14%	-5%	8.2µM*
Cc1ccc(C(=O)N(CC(C)C)c2nc3ccccc3s2)o1	/	?	8%	-6%	12%	-1%
Cc1ccc2c(cnn2C(=O)CCCC(=O)NCc2ccc(F)cc2)c1	/	13µM*	7%	-8%	29%	25%
Cc1ccc(SCc2nc(N)nc(Nc3ccccc3C)n2)c(C)c1	-14%	27µM*	5%	2%	5%	3%
CCc1ccc(OCC(=O)NNC(=O)CNC(=O)c2ccc(Br)o2)cc1	/	?	0%	5%	0%	16%
O=C(NCC1CCN(C(=O)c2c(F)c(F)c(F)c(F)c2F)CC1)c1c(F)c(F)c(F)c(F)c1F	/	3%	1%	-10%	-4%	2%
O=C(CNC(=O)[C@@H]1Cc2ccccc2CN1)NCc1ccco1	/	-2%	-4%	-1%	2%	?
COc1cc(/C=C/c2cccc[n+]2C)ccc1OCC(=O)Nc1cccc(Cl)c1	/	-9%	2%	-18%	0%	?
COCCCN1C(=O)C(=O)/C(=C(/O)c2ccc(S(=O)(=O)N3CCCCC3)cc2)C1c1cccc(OC)c1 (stereo unspecified)	/	1%	-2%	-2%	4%	-10%
CCCCOc1ccc(C(=O)Nc2ccc(S(=O)(=O)Nc3onc(C)c3C)cc2)cc1	/	17µM*	-7%	0%	-6%	4%
COCCCn1c(SCC(=O)NC2CCCCC2)nc2ccccc2c1=O	/	-1%	-12%	0%	6%	0%
Fc1cccc(Nc2ncnc3c2cnn3-c2ccccc2)c1	/	17µM*	?	?	?	?
O=C(COC(=O)c1ccco1)Nc1ccc2c(c1)OCO2	12%	?	-1%	0%	-1%	6%
Cc1cccc(N2CCN(C(=O)c3ccc(N4CCCC4=O)cc3)CC2)c1C	-34%	0%	0%	-11%	0%	18µM*
CCC(=O)N1C2=C(c3ccccc3[C@@H]1CC(=O)Nc1ccc3ccccc3c1)[C@@H]1C(=O)N(c3ccccc3)C(=O)[C@@H]1[C@H](C)C2	-2%[9.22 µM]	/	/	/	/	/
Fc1ccc2nc(N3CCCC3)sc2c1	13µM*	12µM*	2.2µM*	?	?	?
CCn1c(=O)c(=O)n(CC)c2cc(S(=O)(=O)Nc3cc(C)ccc3C)ccc21	/	1%	2%	0%	0%	-2%
CC(=O)c1cccc(NC(=O)N2CCc3ccccc3C2)c1	21%	13µM*	4µM*	?	?	?
SMILES	SMN2 splice enh	FLuc modulator	NPC1 prom act	ELG1 genotoxic	Rab9 promoter act	ELG1 DNA repair
CC(C)c1ccc(/C=C2\CC/C(=C\C=N\N(C)C)C2=O)cc1	13µM*	2.4µM*	?	3.3µM*	?	?
Cc1ccnc(NS(=O)(=O)c2ccc(NC(=O)CSc3nc(-c4ccccc4)cc(=O)[nH]3)cc2)n1	-5%	13µM*	-1%	1%	-12%	7%
O=C(NCCc1ccc(Cl)cc1)c1ccc2c(c1)N(Cc1ccc(Cl)cc1)C(=O)CS2	-11%	-11%	/	/	/	/
CCCCOC(=O)NS(=O)(=O)c1sc(CC(C)C)cc1-c1ccc(Cn2c(CC)nc3c(C)cc(C)nc32)cc1	-5%	-2%	-30%[46.1 µM]	-3%	-43%[46.1 µM]	13µM*
COc1ccc(C)cc1-n1nnnc1SCn1nnc2ccccc2c1=O	-44%	-3%	0%	-3%	-18%	5.8µM*
CCOC(=O)C1CCN(C(=O)COC(=O)c2oc3ccccc3c2C)CC1	/	4%	-3%	-1%	-8%	16%
Brc1ccccc1-c1nnc(-c2cccnc2)o1	2%	15µM*	?	18µM*	?	?
COc1ccc(Cl)cc1NC(=O)Cn1ncc2c3ccccc3n(C)c2c1=O	-5%	-2%	/	/	/	/
CCOc1nc(NC2CCCC2)nc(N2CCC(C)CC2)n1	/	3%	-4%	-9%	0%	-8%
CC(C)CCn1cnc2c(sc3nc4c(cc32)CSC(C)(C)C4)c1=O	-5%	0.6µM*	1µM*	?	0.63µM*	?
CN(C)CCN(Cc1ccco1)S(=O)(=O)c1cc2c(cc1Cl)NC(=O)CO2	/	0%	/	/	/	/
O=C(Nc1cccc(-c2nc3cccnc3s2)c1)c1cccnc1Cl	/	17µM*	22%	-7%	23%	?
CC(C)(CCl)C(=O)Nc1ccnc(-c2ccncc2)n1	1%	-5%	-1%	-4%	-2%	2%
O=C(NN1CCOCC1)c1cc(-c2cccs2)nc2ccccc12	17%	-18%	5%	-4%	0%	-11%
Cc1ccc(NC(=O)c2cccc(NC3=NC4CS(=O)(=O)CC4S3)c2)cc1C (stereo unspecified)	/	13µM*	1%	4%	-4%	?
CCOC(=O)c1ccc(NC(=O)c2ccccc2[N+](=O)[O-])cc1	18µM*	?	17%	12%	27%	?
CCC(=O)N1CCc2cc(S(=O)(=O)CCC(=O)N3CCN(c4cc(C)ccc4C)CC3)ccc21	-16%	0%	/	/	/	/
O=C(Nc1ccc2c(c1)oc1ccccc12)N1CCOCC1	?	12µM*	3.5µM*	?	3.5µM*	?
Cc1occc1-c1nnc(SC(C)C(=O)Nc2ccccc2F)o1 (stereo unspecified)	/	2%	?	?	2.8µM*	?
O=C(Nc1ccc2c(c1)OCCO2)c1cccnc1	?	?	?	?	4µM*	?
CN(CCOc1ccccc1)C(=O)c1ccc2c(c1)OCO2	/	?	21%	12%	?	?

Screening data from PubChem BioAssay.
